These results are taken from PubChem BioAssay (NCATS).

Several values for one entry are separate records, joined by “and”; a condition that tells them apart may be missing. Equal values may be shown once. Inconclusive results are not listed. Activity calls are given as the source filed them. Unless noted, the call rests on the fitted dose curve; in most records, active means well fitted curve in the direction sought with a large enough effect; inconclusive means small, poorly fitted or top-dose-only effect, or another doubt; inactive means no such curve, though single readings can be large; an effect the other way counts as inactive or inconclusive.

Assay [1] is described as follows: qHTS Assay for Lipid Storage Modulators (AID 1519; calls by dose curve; on activity change, negative = inhibition: on the % scale 0 is the no-effect control and ±100 the full control effect). The note with it: Drosophila S3 cells, BODIPY lipid droplet/cell ratio, laser cytometry, cells loaded with oleic acid; for activity change, negative = inhibition: at 57.5 µM (top of the series). In a few lines:
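Cells seeded at 5,000 per well were treated with compounds over a concentration series and loaded with oleic acid (400 uM, as added). Lipid droplet fluorescence (488 nm excitation, 500-530 nm channel) was read by laser-scanning cytometry and normalized to 20 uM Triacsin C.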
For orientation: Quantitative high-throughput screening tests each substance at several concentrations.

The target in assay [2] is DNA repair nuclease/redox regulator APEX1 (Homo sapiens) (UniProt P27695). Description: qHTS Validation Assay for Inhibitors of the Human Apurinic/apyrimidinic Endonuclease 1 (APE1) (AID 1705;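 further: TAMRA fluorescence gain over two minutes as APE1 cuts a quenched THF abasic duplex; on the % scale 0 is the no-effect control and ±100 the full control effect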). The note with it: purified APE1 endonuclease activity, fluorescence, titration; series mostly up to 57.1 µM. An outline of the steps: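 Read-out: TAMRA fluorescence (525 nm ex, 598 nm em) from cleavage of a quenched THF abasic-site duplex, 50 nM final; activity taken as intensity change between third and first of three reads 60 s apart.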
DNA repair nuclease/redox regulator APEX1 (Homo sapiens), sequence (P27695 whole entry, looked up): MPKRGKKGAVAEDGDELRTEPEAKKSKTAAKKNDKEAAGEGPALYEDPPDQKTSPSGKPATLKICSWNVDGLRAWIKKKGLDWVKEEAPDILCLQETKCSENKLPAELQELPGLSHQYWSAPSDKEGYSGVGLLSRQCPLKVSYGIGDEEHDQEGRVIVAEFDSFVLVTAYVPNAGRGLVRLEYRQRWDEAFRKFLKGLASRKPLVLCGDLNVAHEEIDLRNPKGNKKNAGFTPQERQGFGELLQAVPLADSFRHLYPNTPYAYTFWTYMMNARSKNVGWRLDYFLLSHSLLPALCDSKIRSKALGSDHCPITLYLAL

Assay [3] in a line: Counterscreen for APE1 Inhibitors: Fluorescent Dye Displacement Validation Assay (AID 1707).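 Further: plate controls were ThO with dsDNA and no compound for no effect and ThO without dsDNA for full effect.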 The following applies: fluorescent dye displacement from DNA; series mostly up to 57.1 µM. In a few lines: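 Thiazole Orange (250 nM) bound to 50 nM TAMRA-labelled dsDNA with tetrahydrofuran abasic site; displacement by DNA-binding compounds lowers fluorescence. Buffer 50 mM Tris-HCl pH 7.5, 50 mM NaCl, 2 mM MgCl2, 0.01% Tween-20; endpoint read at 480/540 nm.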

A short description of assay [4]: qHTS for differential inhibitors of proliferation of Plasmodium falciparum line 7G8 (AID 1815).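 Further: parasite growth measured after three days of incubation.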 Further: potency means the concentration at half of the fitted maximal effect.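 On activity change, negative = inhibition: plate controls were vehicle wells for no effect and reference inhibitor wells for full effect.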 The following applies: Plasmodium falciparum 7G8 proliferation inhibition; series mostly up to 28.7 µM.
Assay [5] in a line: qHTS for differential inhibitors of proliferation of Plasmodium falciparum line Dd2 (AID 1882).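 Further: compound exposure of 72 h on infected erythrocytes; plate controls were DMSO vehicle for no effect and 0.29 µM artemisinin for full effect; nearly all actives have a fitted effect of over 65% in size.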 The following applies: Potency: Plasmodium falciparum Dd2 proliferation inhibition; series mostly up to 28.7 µM. In a few lines: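 SYBR Green I DNA fluorescence read-out, ex 485/em 535 nm. Signals were normalized to 0.29 uM artemisinin and DMSO wells, then corrected using vehicle-only plates flanking each stack. Parasite growth ran 72 h in erythrocytes before lysis.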

Assay [6] in a line: qHTS for differential inhibitors of proliferation of Plasmodium falciparum line W2 (AID 1883).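 Further: parasites grown with compound for 72 h before lysis and staining.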 Further: potency means the concentration at half of the fitted maximal effect.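 On activity change, negative = inhibition: 0% = vehicle wells and -100% = control inhibitor wells.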 The note with it: Potency: Plasmodium falciparum W2 proliferation inhibition; series mostly up to 28.7 µM.
A short description of assay [7]: qHTS Assay for Modulators of Human Peripheral Myelin Protein 22 (PMP22) Expression/Activity (AID 1967; active means well fitted curve in the direction sought with a large enough effect in the signal ratio; the % refers to the signal ratio;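 further: 0% = untreated cells and 100% end not stated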). The note with it: Cell-based PMP22 reporter, dual-color luciferase ratio, mouse Pmp22 promoter in mouse Schwann cells; series mostly up to 115 µM. In a few lines:
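Mouse MSC80 Schwann line, Pmp22 promoter–CBG68 reporter, EF-alpha–CBR internal control. 24h compound exposure, 37 °C/5% CO2, DMEM + 10% FBS. Readout: corrected green/red luminescence ratio, normalized to untreated cells; concentration-response curves fitted and classified.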

Assay [8] concerns the target Ferritin light chain (Equus caballus) (UniProt P02791). Put plainly: qHTS Validation Assay for Identification of Novel General Anesthetics (AID 2323). Further: on the % scale 0 is the no-effect control and ±100 the full control effect. The following applies: horse apoferritin, anesthetic-site fluorescent probe displacement; series mostly up to 76.9 µM. In a few lines: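 10 uM horse-spleen apoferritin + 1-AMA (50% saturated, PBS); cpd pin-transferred, 10 min RT. Ex 380/Em 535 nm endpoint. Activity normalized between free 1-AMA and 1-AMA/apoferritin; 4-parameter Hill fit of concentration-response.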

In assay [9] the target is ATP-dependent DNA helicase Q1 (Homo sapiens) (UniProt P46063). Put plainly: qHTS Validation Assay for Inhibitors of RecQ-Like Dna Helicase 1 (RECQ1) (AID 2353).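 Further: plate controls were DMSO vehicle for no effect and enzyme-free control for full effect.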 The note with it: recombinant RECQ1 helicase DNA unwinding assay; series mostly up to 25.6 µM. An outline of the steps:
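50 nM RECQ1T1 preincubated 15 min with compound in Tris pH 8.0 buffer with MgCl2, DTT, Tween-20 and 2.5 ug/ml poly(dI-dC); started with 200 nM TAMRA/BHQ-2 forked duplex and 2 mM ATP. Unwinding read as fluorescence (525/598 nm), two reads 2 h apart.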

Assay [10] can be described thus: Cytometric Cell-Based qHTS for Inhibitors of the mTORC1 Signaling Pathway in MEF (Tsc2-/-, p53-/-) Cells (AID 2660).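 Further: percent of cells above a phospho-rpS6 to PI ratio cutoff in each well; plate controls were DMSO for no effect and rapamycin for full effect.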 The following applies: mTORC1 pathway cytometry; series mostly up to 38.3 µM. In a few lines: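 Tsc2-/-, p53-/- MEFs (empty vector) exposed to compound 24 h at 37 C, fixed, stained with Alexa-488 anti-phospho-rpS6 Ser235/236 and propidium iodide. Acumen laser scanning; phospho-S6/PI ratio thresholded against 7.5 nM rapamycin, reported as % positive cells.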

The nature of assay [11]: High Content Imaging Cell-Based qHTS for Inhibitors of the mTORC1 Signaling Pathway in MEF (Tsc2-/-, p53-/-) Cells (AID 2666).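 Further: percent of cells scored positive for phospho-rpS6 Ser235/236 immunostaining by imaging.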 The note with it: series mostly up to 38.3 µM. In a few lines:
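Cells were plated, dosed with compound after 24 hrs, and incubated another 24 hrs at 37 degree Celsius. Fixed cells were immunostained for phospho-rpS6 Ser235/236 and counterstained, and the normalized signal was scored as % active cells against rapamycin and DMSO controls.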

A short description of assay [12]: High Content Imaging Cell-Based qHTS for Inhibitors of the mTORC1 Signaling Pathway in MEF Cells (AID 2667).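 Further: Tsc2-/- p53-/- MEFs stably re-expressing wild-type Tsc2 exposed 24 h; plate controls were DMSO wells for no effect and rapamycin control wells for full effect.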 The following applies: series mostly up to 38.3 µM. In a few lines: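 Immunofluorescence for rpS6 phosphorylation in MEFs of Tsc2-/-, p53-/- background rescued with WT Tsc2. Compound exposure lasted 24 hrs. Inhibition was scored against rapamycin-treated control wells.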

Assay [13] is described as follows: Cytometry Cell-Based qHTS for Inhibitors of the mTORC1 Signaling Pathway in MEF cells (AID 2668).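 Further: Tsc2-/- p53-/- mouse embryonic fibroblasts stably re-expressing wild-type Tsc2; percent cells positive for phospho-rpS6 Ser235/236 relative to propidium iodide stain; plate controls were DMSO wells for no effect and 7.5 nM rapamycin control wells for full effect.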 The note with it: mTORC1 pathway readout; series mostly up to 38.3 µM. In a few lines:
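Read-out: phospho-rpS6 Ser235/236 immunofluorescence normalized to propidium iodide intensity, scored as % active cells against a rapamycin (7.5 nM) threshold. Cells: Tsc2-/-, p53-/- MEFs stably expressing WT Tsc2, compound-treated 24 hrs at 37 degree Celsius.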

Assay [14] concerns the target Endonuclease 4 (Escherichia coli (strain K12)) (UniProt P0A6C1). Put plainly: Counterscreen for APE1 Inhibitors: qHTS Validation Assay for Inhibitors of Endonuclease IV (AID 1708). Further: on the % scale 0 is the no-effect control and ±100 the full control effect. The note with it: E. coli endonuclease IV, DNA cleavage fluorescence; series mostly up to 57.1 µM. An outline of the steps:
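Enzymatic AP-site incision assay using a double-stranded THF substrate labelled with TAMRA and BHQ-2; released fluorescence signals activity. Enzyme 2 nM, substrate 50 nM, 15 min compound preincubation.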

A short description of assay [15]: qHTS for differential inhibitors of proliferation of Plasmodium falciparum line GB4 (AID 1816).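 Further: parasite growth measured after 72 h incubation.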 Further: potency means the concentration at half of the fitted maximal effect.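 On activity change, negative = inhibition: 0% = vehicle DMSO and -100% = reference inhibitor.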 The note with it: Potency: Plasmodium falciparum GB4 proliferation inhibition; series mostly up to 28.7 µM.
The nature of assay [16]: qHTS for differential inhibitors of proliferation of Plasmodium falciparum line 3D7 (AID 1876).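 Further: parasite growth measured after three days of culture; 0% = vehicle wells and -100% = reference inhibitor wells.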 The following applies: P. falciparum 3D7 proliferation inhibition; series mostly up to 28.7 µM.
Assay [17] can be described thus: qHTS for differential inhibitors of proliferation of Plasmodium falciparum line D10 (AID 1877).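 Further: parasites grown with compound for 72 h before DNA staining; plate controls were vehicle wells for no effect and reference inhibitor wells for full effect.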 The note with it: series mostly up to 28.7 µM.
Assay [18] can be described thus: qHTS for differential inhibitors of proliferation of Plasmodium falciparum line HB3 (AID 1886).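 Further: parasites grown with compound for 72 h before SYBR Green readout; plate controls were vehicle for no effect and reference inhibitor for full effect.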 The note with it: Potency: Plasmodium falciparum HB3 proliferation inhibition; series mostly up to 28.7 µM.
[19] abbreviates: measured here: cell count channel max response.
Setting [20] is: measured here: lipid channel max response.

Ferritin light chain (Equus caballus), sequence (P02791 2-175 limits assumed): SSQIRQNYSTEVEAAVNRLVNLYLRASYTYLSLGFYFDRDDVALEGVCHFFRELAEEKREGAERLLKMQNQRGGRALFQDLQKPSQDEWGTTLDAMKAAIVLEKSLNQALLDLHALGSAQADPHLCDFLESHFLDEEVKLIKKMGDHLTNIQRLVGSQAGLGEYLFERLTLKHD
ATP-dependent DNA helicase Q1 (Homo sapiens), sequence (P46063 whole entry, looked up): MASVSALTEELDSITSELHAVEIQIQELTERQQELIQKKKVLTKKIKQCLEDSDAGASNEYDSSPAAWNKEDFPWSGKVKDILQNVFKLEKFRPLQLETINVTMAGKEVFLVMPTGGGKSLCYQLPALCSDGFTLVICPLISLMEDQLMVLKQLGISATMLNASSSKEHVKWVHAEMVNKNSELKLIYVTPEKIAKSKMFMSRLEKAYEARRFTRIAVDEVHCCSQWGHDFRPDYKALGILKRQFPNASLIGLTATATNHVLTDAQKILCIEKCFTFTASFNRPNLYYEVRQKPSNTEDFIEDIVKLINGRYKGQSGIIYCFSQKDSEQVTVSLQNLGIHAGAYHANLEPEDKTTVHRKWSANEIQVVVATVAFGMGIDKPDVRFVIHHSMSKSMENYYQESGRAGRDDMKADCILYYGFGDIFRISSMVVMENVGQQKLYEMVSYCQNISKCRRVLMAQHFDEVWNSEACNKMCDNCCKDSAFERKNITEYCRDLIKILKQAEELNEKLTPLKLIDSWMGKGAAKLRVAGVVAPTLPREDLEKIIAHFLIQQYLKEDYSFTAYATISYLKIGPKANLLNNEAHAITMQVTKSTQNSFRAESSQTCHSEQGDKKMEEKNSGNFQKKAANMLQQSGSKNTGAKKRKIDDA

Consider `O=C1NCN(c2ccccc2)C12CCN(CC1COc3ccccc3O1)CC2` (centres undefined), for which the activity change, negative = inhibition in [1] was 1.66% (inactive). Also, the max response in assay [1] (setting [19]) was determined as 10.9%; in assay [1] (setting [20]) it was 12.8%. Also, the molecule was called inactive in assay [2], in assay [7], in assay [8], in assay [9] and in assay [10]. In addition, the Potency result in [3], in assay [5], in assay [11], in assay [12] and in [13] was “inactive” each time. In addition, the Potency is 8.91 µM (active) in assay [4] and 10 µM (active) in [6].

Turning to `Clc1ccc(COC(Cn2ccnc2)c2ccc(Cl)cc2Cl)cc1` (centres undefined), the activity change, negative = inhibition in assay [1] is -5.83% (inactive). The max response in [1] (setting [19]) is -16.9%; in assay [1] (setting [20]) it was -20.8%.

As for `Cc1cccc(C)c1NC1=NCCCS1`, the result in [2], in assay [14], in [8], in assay [9] and in assay [10] was inactive. Besides, the Potency entry in assay [3], in [16], in assay [17], in assay [18], in assay [11] and in assay [12] was “inactive” throughout. The Potency result in assay [13] was “inactive”. The Potency in [4] is 7.94 µM (active); in assay [15] it was 14.1 µM (active); in [6] it was 5.01 µM (active).

In the case of `CCC(COC(=O)c1cc(OC)c(OC)c(OC)c1)(c1ccccc1)N(C)C` (centres undefined), the activity change, negative = inhibition in [1] was 6.16% (inactive). The max response in [1] (setting [19]) is -7.6%; in assay [1] (setting [20]), -1.9%.

On to `CC(C)=CC1C(C(=O)OCc2cccc(Oc3ccccc3)c2)C1(C)C` (centres undefined), for which the activity change, negative = inhibition in assay [1] is 8.71% (inactive). For the same molecule, the figures for the max response in assay [1] (setting [19]) and in assay [1] (setting [20]) were 10.5% and 23.2%, respectively.

On to `Oc1cccc2cccnc12`, for which, in assay [1], the activity change, negative = inhibition was 3.44% (inactive). Besides, the values for the max response in assay [1] (setting [19]) and in assay [1] (setting [20]) were -2.95% and 3.47%, respectively.

For `NN=C(N)N`, the activity change, negative = inhibition in assay [1] was 1.91% (inactive) and 1.41% (inactive). Moreover, the max response in assay [1] (setting [19]) was 12.1% and -0.681%; in assay [1] (setting [20]) it was 15.5% and -2.91%. The molecule was classed as inactive in [2], in [14], in assay [8], in assay [9] and in [10]. Besides, the Potency result in [3], in assay [4], in [15], in assay [16], in assay [17] and in assay [5] was “inactive” throughout. The Potency result in assay [6], in assay [18], in [11], in assay [12] and in assay [13] was “inactive” in each case.

Turning to `Cc1ccc(-c2nc3ccc(C)cn3c2CC(=O)N(C)C)cc1`, the activity change, negative = inhibition in assay [1] was 1.62% (inactive). The max response in [1] (setting [19]) is 1.87%; in assay [1] (setting [20]), 4.31%.
